# PubChem BioAssay AID1508602 (The Scripps Research Institute Molecular Screening Center, 2020)
# The whole screen tested about 650,000 compounds, of which about 6,800 (1%) were called active. Many of the other results were omitted from the sample, so actives are more common in it than they were. A number with no mark means an inactive call. No stated cut-off is given here; in the data, active means activation above about 4.9%; inactive means the rest.
# Target: G-protein coupled receptor 151 (Homo sapiens) (UniProt Q8TDV0)
# Test: activators of human GPR151, primary screen, cell-based, PathHunter beta-arrestin, luminescence (AID 1508602);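 further: 0% = median of compound wells and 100% = cells with positive control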
# Settings: PathHunter beta-arrestin GPR151 cells, at 11.2 µM, stronger effect = higher value
# Chain of G-protein coupled receptor 151 (Homo sapiens) (Q8TDV0 whole entry, looked up): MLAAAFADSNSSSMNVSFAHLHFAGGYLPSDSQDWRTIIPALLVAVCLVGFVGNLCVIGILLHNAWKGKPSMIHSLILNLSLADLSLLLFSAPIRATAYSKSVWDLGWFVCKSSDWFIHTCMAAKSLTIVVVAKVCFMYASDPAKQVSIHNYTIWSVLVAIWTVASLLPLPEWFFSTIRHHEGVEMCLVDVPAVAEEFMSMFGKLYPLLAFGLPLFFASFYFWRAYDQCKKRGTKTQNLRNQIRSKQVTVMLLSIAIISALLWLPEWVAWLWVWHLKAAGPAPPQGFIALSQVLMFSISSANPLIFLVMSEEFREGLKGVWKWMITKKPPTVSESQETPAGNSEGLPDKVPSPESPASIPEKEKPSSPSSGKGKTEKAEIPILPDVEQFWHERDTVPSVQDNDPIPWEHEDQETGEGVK
row,SMILES,activation
1,CC(=O)N1CCN(Cc2ccc3c(c2)CN(Cc2c[nH]c4ccccc24)CCO3)CC1,2.78%
2,CCc1ccc(-c2oc(C)c(C)[n+]2[O-])cc1,-2.56%
3,CC(C)C(=O)NC(C)c1nnc2n1CCN(Cc1ccc3cccnc3c1)CC2 (stereo unspecified),5.04% (active)
4,Cc1ccc2nc(/C(C#N)=C/c3ccccc3F)[nH]c2c1,-0.301%
5,COc1cccc(N2C(=O)NC(=O)/C(=C/c3ccc(OC)c(O)c3)C2=O)c1,4.48%
6,Cc1cc2c(cc1C)NC(CC(=O)Nc1ccc(Cl)cc1Cl)C(=O)N2 (stereo unspecified),-1.58%
7,CCn1c(C)c(CCC(=O)NN2CCOCC2)c(=O)n2nc(-c3ccccc3OC)cc12,-0.283%
8,CCOC(=O)c1[nH]c2ccc(OC)cc2c1NC(=S)N1CCN(c2ncccn2)CC1,2.39%
9,CCOC(=O)c1[nH]c2ccc(OC)cc2c1NC(=O)CN(C)C,6.75% (active)
10,COc1cccc(OC)c1C(=O)Nc1cc(C(=O)O)ccc1C,1.75%
11,NCCCC[C@@H]1NC(=O)[C@H]2CN(C(=O)OCc3ccccc3)CCN2C1=O,-0.551%
12,CCOc1nn(CC)cc1-c1nnc(SCC(=O)NC)n1C,1.61%
13,O=C(CN1C(=O)CCC1=O)Nc1ccc(S(=O)(=O)N2CCOCC2)cc1,6.57% (active)
14,CNC(=O)C(=O)NCCc1ccccc1,2.61%
15,COc1ccc(C(=O)N/N=C/c2ccc(O)c3ncccc23)cc1,-2.28%
16,O=S(=O)(NC1CCCCC1)c1ccc(S(=O)(=O)n2cnc3ccccc32)cc1,3.37%
17,O=C1N[C@@H](Cc2ccccc2)C(=O)N2CCN(C(=O)c3ccc(OC(F)(F)F)cc3)C[C@H]12,-1.02%
18,N#CCCn1c2ccc(Cl)cc2c2cc(Cl)ccc21,2.4%
19,O=C1CCC(CCNCc2ccccc2)N1CCc1ccccc1F (stereo unspecified),1.45%
20,Cc1ccc(-c2nnc(N3CCOCC3)c3ccccc23)cc1S(=O)(=O)N1CCCCC1,-0.605%
21,CCN(CC)C(=O)Cn1ncc2c3ccccc3n(Cc3ccccc3)c2c1=O,-0.284%
22,Cc1ccc2nc3[nH]c4ccccc4c3nc2c1,-4.57%
23,CCCc1cc(=O)[nH]c(Nc2cccc(O)c2)n1,0.777%

row,SMILES,activation
1,COCC1CCN(C(=O)c2cc(COc3ccc4ncccc4c3)on2)C1 (stereo unspecified),2.98%
2,COCCN1C(=O)CC(CC(=O)NCc2nc3ccccc3[nH]2)(c2ccccc2C)C1=O (stereo unspecified),6.75% (active)
3,CCOc1ccc(OCCOCCN2CC(C)OC(C)C2)cc1 (stereo unspecified),-1.18%
4,CCOC(=O)c1sc(NC(=O)CSc2nnc(-c3ccccc3)o2)c(C#N)c1C,-0.17%
5,O=C1/C(=C\c2ccccc2)C(N2CCOCC2)=NN1c1ccc([N+](=O)[O-])cc1,6.57% (active)
6,Cc1ccc(N2C(=O)C3ON(c4ccc(Cl)cc4)C(c4ccco4)C3C2=O)cc1 (stereo unspecified),-1.12%
7,CCCCCC(=O)OCCNC(=O)c1cc2ccccc2oc1=O,-0.976%
8,O=C(COc1ccc(Cl)cc1)Nc1ccc2oc(=O)ccc2c1,1.66%
9,Fc1ccccc1OCCSc1nc2ccccc2o1,4.92% (active)
10,CCOC(=O)/C(C#N)=C\c1c(C)cc(C)c(COC)c1C,4.44%
11,O=[N+]([O-])c1ccc(Nc2nc(Cl)nc(NCCN3CCOCC3)n2)cc1,3.01%
12,Cc1ccc(C(=O)NCc2nc3nc(C)cc(C)n3n2)cc1,0.459%
13,Cc1nc(N2CCCC2C(=O)N2CC3CCC2C3)nc2ccccc12 (stereo unspecified),0.0962%
14,COc1ccccc1N=Cc1cccc(O)c1O,-0.891%
15,CCCn1c(=O)c2c(nc3n(-c4ccc(C)cc4)c(C)c(C)n23)n(C)c1=O,3.26%
16,C/C(=N/N1CCN(Cc2ccc(C)cc2C)CC1)c1ccc([N+](=O)[O-])cc1,9.21% (active)
17,Nc1c([N+](=O)[O-])cc(Br)c2nsnc12,0.283%
18,COc1ccc(C2(C)NC(=O)N(CC(=O)NCCc3ccccc3)C2=O)cc1 (stereo unspecified),-0.0334%
19,O=C(O)c1cc([N+](=O)[O-])c(NCc2ccccc2)c([N+](=O)[O-])c1,0.643%
20,CC(C)(C)C1CCC(=NNC(=O)C(=O)NCCc2ccccc2)CC1 (stereo unspecified),6.69% (active)
21,O=C(O)/C=C/c1ccccc1Cl,5.27% (active)
22,CCOc1ccc(NC(=O)NC(=O)N(C)S(C)(=O)=O)cc1,-0.0562%
23,COc1cc(C2Nc3cc(C)c(C)cc3NC3=C2C(=O)CC(C)(C)C3)cc(OC)c1OC (stereo unspecified),0.742%
